# Source: PMC7862700, “An all-to-all approach to the identification of sequence-specific readers for epigenetic DNA modifications on cytosine”
# Legend:
# Assay in all cases: DAPPL (digital affinity profiling via proximity ligation, sequencing); 10 mM Tris-HCl pH 7.5, 50 mM NaCl, 1 mM DTT, 4% glycerol, room temperature, 30 min; GST-TFs on glutathione beads, 16-mer random dsDNA library, 0.1% formaldehyde crosslink after washing; high values mean tight binding
# [1] = biological target: T1, FLI1 (Homo sapiens, UniProt Q01543 1-452); conditions: protein: recombinant; tags: N-terminal GST; dsDNA, one strand shown
# T1 sequence: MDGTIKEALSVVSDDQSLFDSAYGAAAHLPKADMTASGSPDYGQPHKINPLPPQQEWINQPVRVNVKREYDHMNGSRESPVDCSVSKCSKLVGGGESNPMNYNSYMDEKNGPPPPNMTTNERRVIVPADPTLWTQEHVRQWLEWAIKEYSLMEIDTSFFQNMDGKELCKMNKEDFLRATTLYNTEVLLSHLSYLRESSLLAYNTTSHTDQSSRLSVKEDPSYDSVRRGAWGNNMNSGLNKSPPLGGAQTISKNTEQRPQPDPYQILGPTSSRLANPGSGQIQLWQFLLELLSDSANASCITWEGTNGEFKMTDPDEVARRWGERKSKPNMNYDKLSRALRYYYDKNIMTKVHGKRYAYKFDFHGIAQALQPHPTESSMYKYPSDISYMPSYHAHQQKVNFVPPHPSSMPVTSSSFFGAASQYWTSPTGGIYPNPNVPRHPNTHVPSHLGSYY
# How it was run: (§1)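 After expression in yeast as GST fusions, human transcription factors were bound to glutathione beads, DNA-barcoded and mixed with a tag-only sample. The pools were incubated with 200 nmole of a 16-mer random double-stranded DNA library in Tris/NaCl/DTT/glycerol buffer (30 min, room temperature), washed and crosslinked with 0.1% formaldehyde. Proximity ligation with BsaI/T4 ligase ran for 1 h at 37 °C, before PCR amplification and sequencing on an Illumina NextSeq500. Binding signal is a hexamer's read frequency for a factor divided by its frequency for the tag-only sample.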
# [2] = biological target: T2, ELK1 (Homo sapiens, UniProt P19419 1-428); conditions: protein: recombinant; tags: N-terminal GST; dsDNA, one strand shown
# T2 sequence: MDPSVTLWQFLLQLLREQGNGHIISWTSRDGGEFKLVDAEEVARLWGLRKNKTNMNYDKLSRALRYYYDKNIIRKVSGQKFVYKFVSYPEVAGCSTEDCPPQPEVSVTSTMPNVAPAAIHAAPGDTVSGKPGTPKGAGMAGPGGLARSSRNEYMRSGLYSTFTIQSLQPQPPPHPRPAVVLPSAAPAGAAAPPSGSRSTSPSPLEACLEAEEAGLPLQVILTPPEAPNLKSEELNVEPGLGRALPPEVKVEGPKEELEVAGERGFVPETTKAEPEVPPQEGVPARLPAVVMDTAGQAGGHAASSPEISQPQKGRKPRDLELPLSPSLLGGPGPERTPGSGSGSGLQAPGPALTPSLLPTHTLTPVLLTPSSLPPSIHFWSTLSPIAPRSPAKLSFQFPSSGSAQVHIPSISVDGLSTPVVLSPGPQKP
# How it was run: as §1
# [3] = biological target: T3, GABPA (Homo sapiens, UniProt Q06546 1-454); conditions: protein: recombinant; tags: N-terminal GST; dsDNA, one strand shown
# T3 sequence: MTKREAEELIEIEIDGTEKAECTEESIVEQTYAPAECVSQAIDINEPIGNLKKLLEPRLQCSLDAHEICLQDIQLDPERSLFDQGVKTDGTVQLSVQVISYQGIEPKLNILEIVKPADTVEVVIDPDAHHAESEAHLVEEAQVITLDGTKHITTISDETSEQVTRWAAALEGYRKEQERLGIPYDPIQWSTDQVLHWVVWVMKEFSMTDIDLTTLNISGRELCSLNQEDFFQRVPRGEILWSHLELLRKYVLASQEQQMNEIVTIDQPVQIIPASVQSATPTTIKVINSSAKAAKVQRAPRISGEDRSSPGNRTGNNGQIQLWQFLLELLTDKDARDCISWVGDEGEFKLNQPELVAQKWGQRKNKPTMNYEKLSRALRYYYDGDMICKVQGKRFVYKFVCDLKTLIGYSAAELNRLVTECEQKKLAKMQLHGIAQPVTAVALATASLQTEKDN
# How it was run: as §1
# [4] = biological target: T4, ERG (Homo sapiens, UniProt P11308 1-479); conditions: protein: recombinant; tags: N-terminal GST; dsDNA, one strand shown
# T4 sequence: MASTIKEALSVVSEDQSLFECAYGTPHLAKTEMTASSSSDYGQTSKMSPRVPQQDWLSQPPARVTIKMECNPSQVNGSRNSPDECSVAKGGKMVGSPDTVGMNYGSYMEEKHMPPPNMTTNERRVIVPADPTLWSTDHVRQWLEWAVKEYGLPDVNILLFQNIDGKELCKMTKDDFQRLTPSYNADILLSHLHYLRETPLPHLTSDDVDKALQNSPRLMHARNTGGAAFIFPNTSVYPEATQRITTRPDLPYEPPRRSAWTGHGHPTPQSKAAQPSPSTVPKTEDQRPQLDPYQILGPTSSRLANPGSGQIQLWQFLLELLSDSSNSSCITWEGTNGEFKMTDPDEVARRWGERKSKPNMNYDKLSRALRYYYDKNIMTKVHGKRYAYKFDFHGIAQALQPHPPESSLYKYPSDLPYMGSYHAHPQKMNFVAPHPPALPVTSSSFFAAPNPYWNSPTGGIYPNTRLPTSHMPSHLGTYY
# How it was run: as §1
# [5] = biological target: ELF1 (Homo sapiens, UniProt P32519 1-619); conditions: protein: recombinant; tags: N-terminal GST; dsDNA, one strand shown
# How it was run: as §1
# [6] = biological target: T5, EHF (Homo sapiens, UniProt Q9NZC4 1-300); conditions: protein: recombinant; tags: N-terminal GST; dsDNA, one strand shown
# T5 sequence: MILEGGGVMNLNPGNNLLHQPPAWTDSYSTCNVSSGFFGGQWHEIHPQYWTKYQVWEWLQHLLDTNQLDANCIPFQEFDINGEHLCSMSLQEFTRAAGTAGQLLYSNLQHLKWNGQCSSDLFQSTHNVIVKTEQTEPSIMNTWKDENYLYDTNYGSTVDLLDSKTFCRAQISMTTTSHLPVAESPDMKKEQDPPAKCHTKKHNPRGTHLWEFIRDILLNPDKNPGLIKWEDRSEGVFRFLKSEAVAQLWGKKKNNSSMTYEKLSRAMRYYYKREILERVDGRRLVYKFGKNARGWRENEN
# How it was run: as §1
# [7] = biological target: SPI1 (Homo sapiens, UniProt P17947 1-270); conditions: protein: recombinant; tags: N-terminal GST; dsDNA, one strand shown
# How it was run: as §1
# [8] = biological target: SPIB (Homo sapiens, UniProt Q01892 1-262); conditions: protein: recombinant; tags: N-terminal GST; dsDNA, one strand shown
# How it was run: as §1
# [9] = biological target: T6, ELK3 (Homo sapiens, UniProt P41970 1-407); conditions: protein: recombinant; tags: N-terminal GST; dsDNA, one strand shown
# T6 sequence: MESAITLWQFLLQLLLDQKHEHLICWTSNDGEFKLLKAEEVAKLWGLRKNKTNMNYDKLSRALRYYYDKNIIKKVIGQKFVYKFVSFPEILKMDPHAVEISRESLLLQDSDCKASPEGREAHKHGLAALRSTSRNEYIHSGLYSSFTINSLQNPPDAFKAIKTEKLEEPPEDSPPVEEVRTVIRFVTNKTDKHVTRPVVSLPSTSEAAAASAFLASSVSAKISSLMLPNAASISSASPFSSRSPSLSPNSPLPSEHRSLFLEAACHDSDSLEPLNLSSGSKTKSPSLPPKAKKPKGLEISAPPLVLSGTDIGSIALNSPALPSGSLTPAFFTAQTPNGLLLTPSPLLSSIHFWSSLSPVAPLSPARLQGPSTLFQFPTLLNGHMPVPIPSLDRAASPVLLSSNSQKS
# How it was run: as §1
# [10] = biological target: T7, FEV (Homo sapiens, UniProt Q99581 1-238); conditions: protein: recombinant; tags: N-terminal GST; dsDNA, one strand shown
# T7 sequence: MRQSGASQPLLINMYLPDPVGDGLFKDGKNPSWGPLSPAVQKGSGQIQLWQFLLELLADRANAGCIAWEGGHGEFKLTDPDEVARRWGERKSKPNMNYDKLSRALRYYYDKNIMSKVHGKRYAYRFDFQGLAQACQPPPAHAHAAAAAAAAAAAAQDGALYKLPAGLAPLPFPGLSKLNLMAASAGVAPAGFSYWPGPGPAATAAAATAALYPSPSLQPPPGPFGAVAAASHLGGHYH
# How it was run: as §1
# [11] = biological target: ETV5 (Homo sapiens, UniProt P41161 1-510); conditions: protein: recombinant; tags: N-terminal GST; dsDNA, one strand shown
# How it was run: as §1
# [12] = biological target: HSF1 (Homo sapiens, UniProt Q00613 1-529); conditions: protein: recombinant; tags: N-terminal GST; chain copies: 3; dsDNA, one strand shown
# How it was run: as §1
# [13] = biological target: T8, SPIC (Homo sapiens, UniProt Q8N5J4 1-248); conditions: protein: recombinant; tags: N-terminal GST; dsDNA, one strand shown
# T8 sequence: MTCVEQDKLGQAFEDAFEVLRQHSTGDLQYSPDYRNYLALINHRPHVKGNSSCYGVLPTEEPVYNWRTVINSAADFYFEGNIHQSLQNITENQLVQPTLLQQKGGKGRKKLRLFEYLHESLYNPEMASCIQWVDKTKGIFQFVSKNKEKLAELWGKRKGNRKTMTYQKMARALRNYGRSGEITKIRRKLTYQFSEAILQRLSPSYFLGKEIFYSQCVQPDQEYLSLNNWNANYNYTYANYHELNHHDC
# How it was run: as §1
# [14] = biological target: ELF4 (Homo sapiens, UniProt Q99607 1-663); conditions: protein: recombinant; tags: N-terminal GST; dsDNA, one strand shown
# How it was run: as §1
# [15] = biological target: T9, ELK4 (Homo sapiens, UniProt P28324-2 1-405); conditions: protein: recombinant; tags: N-terminal GST; dsDNA, one strand shown
# T9 sequence: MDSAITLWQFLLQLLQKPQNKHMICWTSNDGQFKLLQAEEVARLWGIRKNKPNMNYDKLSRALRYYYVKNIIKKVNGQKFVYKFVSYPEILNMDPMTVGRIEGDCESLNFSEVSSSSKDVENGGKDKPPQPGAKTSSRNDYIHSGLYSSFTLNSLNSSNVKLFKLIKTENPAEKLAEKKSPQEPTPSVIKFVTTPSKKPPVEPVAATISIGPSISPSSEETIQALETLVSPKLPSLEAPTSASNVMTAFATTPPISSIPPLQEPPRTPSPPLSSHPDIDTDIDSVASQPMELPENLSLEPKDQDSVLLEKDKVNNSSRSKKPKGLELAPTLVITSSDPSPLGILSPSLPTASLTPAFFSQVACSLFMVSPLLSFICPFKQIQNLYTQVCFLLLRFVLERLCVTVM
# How it was run: as §1
# [16] = biological target: T10, ETV2 (Homo sapiens, UniProt O00321 1-342); conditions: protein: recombinant; tags: N-terminal GST; dsDNA, one strand shown
# T10 sequence: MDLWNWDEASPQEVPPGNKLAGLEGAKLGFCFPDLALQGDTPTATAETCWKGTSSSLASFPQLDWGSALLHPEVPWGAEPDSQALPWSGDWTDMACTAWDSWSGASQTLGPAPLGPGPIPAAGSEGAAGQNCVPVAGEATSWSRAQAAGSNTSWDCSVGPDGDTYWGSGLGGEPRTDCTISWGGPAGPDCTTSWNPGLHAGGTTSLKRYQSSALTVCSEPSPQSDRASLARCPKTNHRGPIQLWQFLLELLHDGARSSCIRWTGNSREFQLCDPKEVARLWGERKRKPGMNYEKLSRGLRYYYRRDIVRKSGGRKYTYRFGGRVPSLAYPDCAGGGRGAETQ
# How it was run: as §1
# [17] = biological target: T11, ELF3 (Homo sapiens, UniProt P78545 1-371); conditions: protein: recombinant; tags: N-terminal GST; dsDNA, one strand shown
# T11 sequence: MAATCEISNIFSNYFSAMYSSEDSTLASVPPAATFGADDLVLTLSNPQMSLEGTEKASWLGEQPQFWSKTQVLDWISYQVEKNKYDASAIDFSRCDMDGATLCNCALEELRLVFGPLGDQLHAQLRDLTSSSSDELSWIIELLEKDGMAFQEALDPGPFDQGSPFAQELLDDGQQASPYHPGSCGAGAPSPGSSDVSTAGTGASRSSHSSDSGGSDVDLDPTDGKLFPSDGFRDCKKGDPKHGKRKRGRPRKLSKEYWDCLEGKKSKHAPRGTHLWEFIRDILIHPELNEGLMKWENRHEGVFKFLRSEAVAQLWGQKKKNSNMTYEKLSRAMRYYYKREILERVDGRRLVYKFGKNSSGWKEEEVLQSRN
# How it was run: as §1
# [18] = biological target: CRX (Homo sapiens, UniProt O43186 1-299); conditions: protein: recombinant; tags: N-terminal GST; dsDNA, one strand shown
# How it was run: as §1
# [19] = biological target: ETV1 (Homo sapiens, UniProt P50549 1-477); conditions: protein: recombinant; tags: N-terminal GST; dsDNA, one strand shown
# How it was run: as §1
# Chain of ETV1 (P50549 whole entry): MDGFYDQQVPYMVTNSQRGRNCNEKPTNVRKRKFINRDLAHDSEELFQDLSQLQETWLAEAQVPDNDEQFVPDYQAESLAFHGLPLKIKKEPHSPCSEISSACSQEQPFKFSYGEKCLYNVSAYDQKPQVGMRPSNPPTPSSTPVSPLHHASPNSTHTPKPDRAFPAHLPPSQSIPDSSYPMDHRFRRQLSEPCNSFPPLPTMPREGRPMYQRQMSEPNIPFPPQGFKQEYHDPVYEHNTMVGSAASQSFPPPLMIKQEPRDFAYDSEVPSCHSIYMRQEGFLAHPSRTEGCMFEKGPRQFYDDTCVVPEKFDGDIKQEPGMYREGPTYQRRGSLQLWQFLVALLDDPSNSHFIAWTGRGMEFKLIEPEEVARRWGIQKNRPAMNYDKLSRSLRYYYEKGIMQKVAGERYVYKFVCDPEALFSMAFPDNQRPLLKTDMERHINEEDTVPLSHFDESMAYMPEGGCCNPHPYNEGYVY
# Chain of HSF1 (Q00613 whole entry): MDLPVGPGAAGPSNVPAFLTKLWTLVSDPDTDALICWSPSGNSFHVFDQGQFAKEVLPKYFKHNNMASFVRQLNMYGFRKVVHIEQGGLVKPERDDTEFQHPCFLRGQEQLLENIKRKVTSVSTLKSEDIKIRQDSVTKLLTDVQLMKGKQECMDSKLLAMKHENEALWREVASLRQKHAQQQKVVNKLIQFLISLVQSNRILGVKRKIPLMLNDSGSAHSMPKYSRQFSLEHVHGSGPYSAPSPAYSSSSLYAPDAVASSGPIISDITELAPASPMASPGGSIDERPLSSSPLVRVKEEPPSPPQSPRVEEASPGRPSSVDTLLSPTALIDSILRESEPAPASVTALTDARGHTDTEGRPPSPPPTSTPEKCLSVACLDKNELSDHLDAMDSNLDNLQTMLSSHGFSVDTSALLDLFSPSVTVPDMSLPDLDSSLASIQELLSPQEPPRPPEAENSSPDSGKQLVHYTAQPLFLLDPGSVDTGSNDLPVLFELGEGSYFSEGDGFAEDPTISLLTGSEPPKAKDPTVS
# Chain of ELF1 (P32519 whole entry): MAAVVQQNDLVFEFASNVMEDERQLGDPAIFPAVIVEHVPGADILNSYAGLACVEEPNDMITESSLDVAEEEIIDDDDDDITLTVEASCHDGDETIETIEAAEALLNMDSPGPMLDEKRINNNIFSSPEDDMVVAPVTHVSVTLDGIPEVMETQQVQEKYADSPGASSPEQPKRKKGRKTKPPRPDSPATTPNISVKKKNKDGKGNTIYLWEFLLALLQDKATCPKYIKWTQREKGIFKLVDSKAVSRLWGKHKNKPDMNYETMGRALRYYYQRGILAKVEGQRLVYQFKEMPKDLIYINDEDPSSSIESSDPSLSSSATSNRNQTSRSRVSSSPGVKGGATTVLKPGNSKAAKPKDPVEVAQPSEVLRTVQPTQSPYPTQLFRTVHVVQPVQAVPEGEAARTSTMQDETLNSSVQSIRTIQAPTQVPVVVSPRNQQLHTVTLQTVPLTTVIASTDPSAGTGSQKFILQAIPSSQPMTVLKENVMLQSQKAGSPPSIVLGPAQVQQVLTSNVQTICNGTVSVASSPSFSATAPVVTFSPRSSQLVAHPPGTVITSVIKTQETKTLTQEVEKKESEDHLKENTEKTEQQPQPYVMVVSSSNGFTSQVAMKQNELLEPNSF
# Chain of CRX (O43186 whole entry): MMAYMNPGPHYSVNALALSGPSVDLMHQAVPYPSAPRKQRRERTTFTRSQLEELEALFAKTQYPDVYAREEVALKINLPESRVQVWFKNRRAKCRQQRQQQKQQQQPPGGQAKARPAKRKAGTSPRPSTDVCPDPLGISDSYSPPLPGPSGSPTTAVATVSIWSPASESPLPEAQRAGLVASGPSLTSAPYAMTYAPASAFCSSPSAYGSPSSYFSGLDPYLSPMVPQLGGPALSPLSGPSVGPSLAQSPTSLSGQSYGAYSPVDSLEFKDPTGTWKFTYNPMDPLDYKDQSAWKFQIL
# Chain of ELF4 (Q99607 whole entry): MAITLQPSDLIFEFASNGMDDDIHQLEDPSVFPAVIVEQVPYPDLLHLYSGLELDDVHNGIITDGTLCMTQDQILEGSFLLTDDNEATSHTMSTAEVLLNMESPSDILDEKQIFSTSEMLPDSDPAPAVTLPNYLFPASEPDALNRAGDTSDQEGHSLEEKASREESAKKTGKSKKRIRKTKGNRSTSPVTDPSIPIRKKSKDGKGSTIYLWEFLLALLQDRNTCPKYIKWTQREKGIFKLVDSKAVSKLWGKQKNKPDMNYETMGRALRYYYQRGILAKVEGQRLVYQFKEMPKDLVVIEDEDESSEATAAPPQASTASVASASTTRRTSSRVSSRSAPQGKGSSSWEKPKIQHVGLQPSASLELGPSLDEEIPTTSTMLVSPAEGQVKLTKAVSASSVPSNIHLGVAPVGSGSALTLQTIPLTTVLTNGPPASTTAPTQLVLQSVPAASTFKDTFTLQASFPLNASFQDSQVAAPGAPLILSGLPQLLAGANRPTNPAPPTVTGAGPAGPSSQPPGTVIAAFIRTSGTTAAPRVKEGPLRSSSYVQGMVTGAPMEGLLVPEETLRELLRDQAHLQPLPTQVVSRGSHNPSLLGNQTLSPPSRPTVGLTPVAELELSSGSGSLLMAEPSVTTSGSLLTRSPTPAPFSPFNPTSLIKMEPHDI
# Chain of SPIB (Q01892 whole entry): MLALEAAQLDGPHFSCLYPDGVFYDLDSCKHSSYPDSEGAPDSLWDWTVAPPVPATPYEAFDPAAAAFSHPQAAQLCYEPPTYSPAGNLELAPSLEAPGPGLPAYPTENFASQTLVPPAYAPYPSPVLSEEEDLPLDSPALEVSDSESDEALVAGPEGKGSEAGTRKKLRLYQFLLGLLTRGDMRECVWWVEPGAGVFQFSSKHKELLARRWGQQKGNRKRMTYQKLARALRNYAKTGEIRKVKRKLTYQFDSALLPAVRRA
# Chain of ETV5 (P41161 whole entry): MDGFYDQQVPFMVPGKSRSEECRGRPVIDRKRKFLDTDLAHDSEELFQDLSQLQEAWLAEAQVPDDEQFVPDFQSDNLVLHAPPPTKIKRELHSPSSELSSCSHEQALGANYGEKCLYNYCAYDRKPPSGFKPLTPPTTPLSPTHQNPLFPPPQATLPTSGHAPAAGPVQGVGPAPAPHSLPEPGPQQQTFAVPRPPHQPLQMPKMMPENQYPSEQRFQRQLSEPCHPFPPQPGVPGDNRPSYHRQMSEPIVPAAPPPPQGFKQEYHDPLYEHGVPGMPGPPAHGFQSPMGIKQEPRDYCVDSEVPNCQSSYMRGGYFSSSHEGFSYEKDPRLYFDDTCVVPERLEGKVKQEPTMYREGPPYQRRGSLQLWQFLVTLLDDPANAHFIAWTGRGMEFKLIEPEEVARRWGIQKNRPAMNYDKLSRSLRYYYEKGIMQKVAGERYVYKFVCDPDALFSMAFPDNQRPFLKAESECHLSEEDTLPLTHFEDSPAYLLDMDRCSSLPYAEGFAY
sequence,measurement,setting,value
CGACAA,binding signal,[1],"1.17 fold enrichment (6-mer frequency, TF over GST control)"
same,binding signal,[2],"1.09 fold enrichment (6-mer frequency, TF over GST control)"
same,binding signal,[3],"1.26 fold enrichment (6-mer frequency, TF over GST control)"
same,binding signal,[4],"1.17 fold enrichment (6-mer frequency, TF over GST control)"
same,binding signal,[5],"1.21 fold enrichment (6-mer frequency, TF over GST control)"
same,binding signal,[6],"1.24 fold enrichment (6-mer frequency, TF over GST control)"
same,binding signal,[7],"1.12 fold enrichment (6-mer frequency, TF over GST control)"
same,binding signal,[8],"1.2 fold enrichment (6-mer frequency, TF over GST control)"
same,binding signal,[9],"1.07 fold enrichment (6-mer frequency, TF over GST control)"
same,binding signal,[10],"1.3 fold enrichment (6-mer frequency, TF over GST control)"
same,binding signal,[11],"1.24 fold enrichment (6-mer frequency, TF over GST control)"
same,binding signal,[12],"1.12 fold enrichment (6-mer frequency, TF over GST control)"
same,binding signal,[13],"1.15 fold enrichment (6-mer frequency, TF over GST control)"
same,binding signal,[14],"1.18 fold enrichment (6-mer frequency, TF over GST control)"
same,binding signal,[15],"1.13 fold enrichment (6-mer frequency, TF over GST control)"
same,binding signal,[16],"1.08 fold enrichment (6-mer frequency, TF over GST control)"
same,binding signal,[17],"1.17 fold enrichment (6-mer frequency, TF over GST control)"
same,binding signal,[18],"1.03 fold enrichment (6-mer frequency, TF over GST control)"
same,binding signal,[19],"1.18 fold enrichment (6-mer frequency, TF over GST control)"
